AmpC no deterg = blocks E. coli AmpC beta-lactamase in detergent-free assay; Potency, µM (highest dose often 57.1 µM), inactives show top-dose activity change, negative = inhibition, most hits filed as inhibitors; actives 0.52% (n = 330,000); AID 485341; P00811; AmpC nitrocefin hydrolysis, absorbance 480 nm, 0.0001% Triton;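 note: plate controls were no compound for no effect and no enzyme for full effect; nearly all actives have a fitted effect of over 20% in size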
Target sequence (P00811 whole entry, looked up): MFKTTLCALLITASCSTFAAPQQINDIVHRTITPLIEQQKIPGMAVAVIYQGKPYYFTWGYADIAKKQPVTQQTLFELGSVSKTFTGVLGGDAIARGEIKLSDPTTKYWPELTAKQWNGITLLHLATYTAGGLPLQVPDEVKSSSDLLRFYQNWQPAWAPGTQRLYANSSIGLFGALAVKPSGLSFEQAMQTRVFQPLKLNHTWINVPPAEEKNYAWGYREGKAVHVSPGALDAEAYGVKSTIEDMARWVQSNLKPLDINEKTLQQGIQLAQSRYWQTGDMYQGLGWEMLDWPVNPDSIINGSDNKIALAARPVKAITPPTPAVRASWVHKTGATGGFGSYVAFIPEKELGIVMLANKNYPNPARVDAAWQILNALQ
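AmpC (5.3 nM in the dispensed reagent) in 20 mM phosphate pH 7.0 with 0.01% (detergent screen) or 0.0001% Triton X-100 was preincubated with compounds for 15 min at room temperature. Nitrocefin was then added from an 800 uM solution, and hydrolysis was followed at 480 nm.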
HCV inhibitor = blocks hepatitis C virus | Huh7.5.1 HCVcc-Cre infection, luciferase reporter, 44 h | Potency, µM (highest dose often 41.8 µM), for the others: at the highest dose activity change, negative = inhibition, most hits filed as inhibitors | actives 3.4% (n = 340,000) | AID 651820
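Seed cells (1,000/well) for 4 h; treat with compound and infect with HCVcc-Cre, moi about 0.5. Incubate 44 h, then detect luciferase activity.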
Pf growth 96h = P. falciparum growth inhibition at 96 hours; P. falciparum luciferase reporter growth, 96 h; Potency, µM (top dose mostly 28.7 µM), for inactives: at the highest dose activity change, negative = inhibition, usual class: inhibitors; actives 6.9% (n = 320,000); AID 504834
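Erythrocytes infected with luciferase-expressing P. falciparum were dispensed at 2% hematocrit and 0.05% parasitemia (final), then incubated with compounds 96 hours at 37 C in 5% CO2. Luminescence after detection reagent addition reported growth.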
AMA1 RON2 block = inhibitors of Plasmodium falciparum AMA1-RON2 interaction. AlphaScreen AMA1-biotinylated RON2 peptide binding. Potency, µM (titrated, usually from 58.2 µM), inactives show top-dose activity change, negative = inhibition, actives largely listed as inhibitors. actives 0.2% (n = 360,000);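 note: 0% = vehicle wells and -100% = peptide control; nearly all actives have a fitted effect of over 45% in size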
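AMA1 (3D7) with his tag at 25 nM final met compounds first, then biotinylated RON2 peptide at 25 nM; detection used donor plus acceptor beads, 10 µg/mL apiece, read by AlphaScreen after 30 min at room temperature.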
AmpC detergent = inhibitors of E. coli AmpC beta-lactamase with detergent; P00811; AmpC hydrolysis of nitrocefin, absorbance 480 nm, 0.01% Triton; Potency, µM (top dose mostly 114 µM), without a hit: at the highest dose activity change, negative = inhibition, usual class: inhibitors; actives 0.041% (n = 370,000); AID 485294;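 note: 0% = no-compound wells and -100% = no-enzyme wells; nearly all actives have a fitted effect of over 25% in size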
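AmpC (5.3 nM in the dispensed reagent) in 20 mM phosphate pH 7.0 with 0.01% (detergent screen) or 0.0001% Triton X-100 was preincubated with compounds for 15 min at room temperature. Nitrocefin was then added from an 800 uM solution, and hydrolysis was followed at 480 nm.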
Pf growth 48h = inhibits P. falciparum growth in the first generation, 48 h | P. falciparum luciferase growth in erythrocytes, 48 h | Potency, µM (titrated, usually from 28.7 µM), without a hit: top-dose activity change, negative = inhibition, actives largely listed as inhibitors | actives 5.9% (n = 310,000)
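Compounds are pin-transferred into medium, infected erythrocytes (2% hematocrit, 0.1% parasitemia final) are added, and plates sit one parasite generation at 37 C in 5% CO2. Detection reagent is then added and luminescence measured.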
The depositor's hits bear a star; u = inconclusive; x = no result shown; [ ] = dose if it differs, or a comment. A selection: hits, their analogues and other compounds. The true share with any hit is near 11%. Calls come from the whole dose curve; as a rule, active = well fitted curve in the direction sought with a large enough effect; inconclusive = small, poorly fitted or top-dose-only effect, or another doubt; inactive = no such curve, though single readings can be large; an effect the other way counts as inactive or inconclusive. Unless noted, % is set by controls: 0 for no effect and ±100 for the full control effect; potency is the fitted concentration of half-maximal effect.

SMILES	AmpC no deterg	HCV inhibitor	Pf growth 96h	AMA1 RON2 block	AmpC detergent	Pf growth 48h
COc1ccc(C2=CC(c3c(C)nn(-c4ccccc4)c3Cl)n3nnnc3N2)cc1OC (centres undefined)	3%	11µM*	u	-9%	-13%	2.3µM*
CCOC(=O)c1ccc(NC(=O)COC)cc1	-13%	-7%	15µM*	16%	-13%	48%
Cc1ccc(S(=O)(=O)NC(=O)Nc2ccc(F)cc2)cc1	-13%	9%	u	2%	-2%	-7%
CC(C)(C)NC(=O)CSc1nc2ccc(Nc3nc(N4CCOCC4)nc(N4CCOCC4)n3)cc2s1	135%	-24%	u	-13%	-3%	7.4µM*
Oc1ccc(C(O)CNCCCCCCNCC(O)c2ccc(O)c(O)c2)cc1O (centres undefined)	x	x	12µM*	x	x	7.6µM*
Cc1cccc(-n2c(CNC(=O)c3ccc(S(=O)(=O)N(C)C)cc3)nnc2SCC(=O)Nc2ccc(F)cc2)c1	96%	-7%	u	12%	-19%	12µM*
CCCCNC(=O)C1CCN(c2nc3ccccc3nc2C(F)(F)F)CC1	x	x	x	x	1%	x
C=CCNc1nc2c(c(=O)n(C)c(=O)n2C)n1Cc1ccc(F)cc1	-2%	6.3µM*	-21%	-3%	u	-8%
CC(=O)N1c2c(cc(Br)cc2S(=O)(=O)NCc2ccccc2Cl)CC1C (centres undefined)	x	x	x	x	9%	x
O=C(O)c1nc(-c2ccccc2)n(-c2cccc(C(F)(F)F)c2)n1	-8%	u	u	-14%	4%	0%
Cc1cc(C(=O)CSc2nnc(-c3ccccc3)n2C)c(C)n1C	10%	-2%	-1%	-5%	8%	-2%
COc1ccc(Cn2c(=O)c3ccccc3n3c(-c4ccc(C)cc4)nnc23)cc1	x	x	x	x	22%	x
CCOc1nc(NC(=O)NS(=O)(=O)Oc2ccccc2)nc(-c2ccccc2)n1	x	x	x	x	1%	x
Cc1cccc(C)c1NC(=O)COC(=O)c1c2c(nc3ccccc13)/C(=C\c1ccc3c(c1)OCO3)CCC2	28µM*	-25%	u	4%	3%	8.3µM*
C/C(=N\Nc1cccc(Cl)c1)c1ccc(-n2ccnc2)cc1	u	-25%	12µM*	-1%	-9%	u
CC1NC(=S)N(C2CCCCC2)C1=O (centres undefined)	-17%	0%	4.7µM*	13%	-3%	29%
Brc1ccc(Nc2nc(-c3cccnc3)cs2)cc1	u	u	10%	-1%	-4%	6%
O=S(=O)(c1ccc2oc(=S)[nH]c2c1)N1CCOCC1	-18%	-1%	8.3µM*	9%	4%	u
N#CC(C#N)=C1NC2(CCCC2)Cc2ccccc21	-23%	-28%	3.3µM*	10%	1%	u
COc1ccc(N/C=C/C(=O)c2sc(-c3ccccc3)nc2C)cc1	-10%	10µM*	9%	-20%	-7%	9%
CC(=NNc1nc2ccccc2s1)c1ccncn1	x	u	x	-11%	x	x
Cc1[nH]c(C)c2c(=O)n(Cc3ccc(Cl)cc3)ncc12	-18%	10%	u	-16%	-3%	12µM*
COc1ccc(S(=O)(=O)c2ccc(OC)cc2)cc1	-30%	26%	x	3%	-6%	9%
Cn1cc(S(=O)(=O)N2CCCCCC2)cc1C(=O)N1CCN(c2ccc(Cl)cc2)CC1	x	x	x	x	-3%	x
N#Cc1c(/N=C/c2ccc(Br)s2)sc2c1CCC2	-14%	0%	333%	6%	-14%	316%
SMILES	AmpC no deterg	HCV inhibitor	Pf growth 96h	AMA1 RON2 block	AmpC detergent	Pf growth 48h
Cc1ccc2c(CNCc3cccs3)c(C(=O)O)n(Cc3ccc(F)cc3)c2c1	x	x	x	x	-3%	x
Cc1ccc(C(=O)c2cc([N+](=O)[O-])ccc2N2CC(C)OC(C)C2)cc1 (centres undefined)	58%	-20%	u	-14%	-4%	9.3µM*
CCOc1cc(/C=N/N=C(/N)c2nonc2N)cc(Br)c1OCc1ccc(Cl)cc1	16µM*	u	x	-7%	3%	u
Cc1ccc(NC(=S)N(CCCN2CCCC2)Cc2cccn2Cc2ccc(Cl)cc2)cc1Cl	-15%	0.56µM*	41%	9%	6%	u
O=C(Cn1cc(COc2ccc(Br)cc2)nn1)c1ccc(O)cc1	x	u	x	0%	x	x
CCn1c(=O)c(C(=O)NCc2ccccc2)c(O)c2ccccc21	-39%	u	112%	28%	-16%	u
CC(=O)Oc1ccc2ccccc2c1C(NC(=O)Cc1ccccc1)c1ccccc1 (centres undefined)	-1%	u	u	-13%	-7%	4.1µM*
Cc1cc(C)c(S(=O)(=O)Nc2cc(Cl)c3oc4c(c3c2)C(=O)CCC4)cc1C	x	x	x	x	-10%	x
CC(=O)CCc1ccccc1	-7%	4%	23%	-2%	-9%	u
CCOc1cc(-c2cc(N)n[nH]2)cc(OCC)c1OCC	16%	u	105%	-6%	2%	13µM*
COc1ccc2sc(-c3ccc(N(C)C)cc3)c(C#CCCO)c2c1	69%	1.4µM*	u	-16%	6%	u
COc1ccc(-c2cc(C(F)(F)F)nc(SCC(=O)Nc3sc4c(c3C#N)CCC4)n2)cc1	u	u	1.7µM*	5%	-1%	4.1µM*
COC(=O)c1ccccc1NC(=O)C1=C(C)C(=O)OC12CCC(C)CC2 (centres undefined)	x	x	x	x	-2%	x
O=C(CSc1nnc(-c2ccc(O)cc2)o1)c1ccc(Br)cc1	x	x	x	x	8%	x
Cc1cc(C)nc(/N=C(\N)Nc2ccc(OCc3ccccc3)cc2)n1	2%	10µM*	47%	1%	9%	u
COc1ccccc1C(=O)OCc1cc(=O)n2nc(C3CCCCC3)sc2n1	x	x	x	x	21%	x
CC1CCCCN1C(=O)CSc1c2c(nc3cc(Cl)ccc13)CCCC2 (centres undefined)	x	x	x	x	2%	x
CC1CCN(c2ccccc2NC(=S)NC(=O)c2ccc(-c3cccc([N+](=O)[O-])c3)o2)CC1	-24%	u	u	2%	-24%	u
Cc1ccccc1OCC(=O)N(Cc1nc(-c2ccccc2)no1)C(C)C	29%	0%	-8%	1%	-1%	u

High-throughput results deposited in PubChem BioAssay by National Center for Advancing Translational Sciences (NCATS).
